From PubChem BioAssay (NCI)
The panel holds about 79,000 compounds, 15% with a hit somewhere; the sample as a whole holds those more often. Cut-off read from the data, not from the text of the source: active = growth inhibition above about 70%; inactive = the rest.

Key:
[1] = NCI Yeast Anticancer Drug Screen. Data for the rad50 strain (AID 155);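 note: 0% = growth of vehicle-only cultures of the same strain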; conditions: S. cerevisiae rad50 strain growth inhibition; at 50.0 µM; stronger effect = higher value
How it was run: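 Vehicle-treated cultures provide the reference for the growth inhibition reported for compound-exposed, repair-deficient yeast.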

[2] = NCI Yeast Anticancer Drug Screen. Data for the mec2-1 strain (AID 157); conditions: S. cerevisiae mec2-1 strain, at 50.0 µM, stronger effect = higher value
How it was run: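 Each compound was tested on mec2-1 yeast, a strain altered in DNA damage repair or cell cycle control. Growth inhibition is reported relative to vehicle.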

[3] = NCI Yeast Anticancer Drug Screen. Data for the sgs1 mgt1 strain (AID 161);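 note: 0% = growth of cultures given vehicle only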; conditions: S. cerevisiae sgs1 mgt1 strain, at 50.0 µM, stronger effect = higher value
How it was run: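 Mutant yeast exposed to compound; growth scored against vehicle-only wells.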

[4] = NCI Yeast Anticancer Drug Screen. Data for the cln2 rad14 strain (AID 165);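 note: 0% = growth equal to vehicle treated cultures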; conditions: S. cerevisiae cln2 rad14 strain, at 50.0 µM, stronger effect = higher value
How it was run: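 Test compounds were added to cln2 rad14 yeast cultures; inhibition of growth was then determined by comparison with vehicle treatment.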

[5] = NCI Yeast Anticancer Drug Screen. Data for the bub3 strain (AID 167); conditions: S. cerevisiae bub3 mutant strain, at 50.0 µM, stronger effect = higher value
How it was run: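 Mutant yeast screening strain plus compound; vehicle-treated cultures serve as the 0% inhibition reference.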

[6] = NCI Yeast Anticancer Drug Screen. Data for the mlh1 rad18 strain (AID 175); conditions: S. cerevisiae mlh1 rad18 strain growth inhibition; at 50.0 µM; stronger effect = higher value
How it was run: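 Inhibition values reflect reduced growth of mutant yeast versus vehicle-treated controls following compound exposure; the mutations affect DNA damage repair.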

Measured: growth inhibition

CN(C=O)C(C(=O)Nc1cccc2c(OC(=O)C(N(C)C=O)(N(C)C=O)N(C)C=O)c(N=Nc3ccc(S(=O)(=O)Nc4nccs4)cc3)cc(N=Nc3ccc(S(=O)(=O)Nc4nccs4)cc3)c12)(N(C)C=O)N(C)C=O (tested in a mixture with another compound)
inactive: [1] 60.1% | [2] 6.25% | [3] -6.25% | [4] -6.5% | [5] 16.9% | [6] 35.6%

COC1OC(CBr)C(OC(=O)c2ccccc2)C(OC(C)=O)C1OC(C)=O (stereo unspecified)
inactive: [1] -23.9% | [2] -4.6% | [3] -12.2% | [4] 11% | [5] -1.5% | [6] -22.8%

Cc1cc(C)c(N)cc1C
inactive: [1] 3.9% | [2] 13% | [3] -20.4% | [4] -43.5% | [5] -2.2% | [6] -2.5%

COc1cccc(C(=O)O)c1[N+](=O)[O-]
inactive: [1] -19.1% | [2] -26.6% | [3] -24% | [4] -46.1% | [5] -6.05% | [6] -1%

CC1=NN2C(c3ccc(Cl)cc3)=CSC2=NC(C)(C)C1
inactive: [1] 16.6% | [2] -16.9% | [3] -3.1% | [4] 5.8% | [5] -8.6% | [6] -13.2%

CSC1(C)C(=O)Nc2ccc(C(F)(F)F)cc21 (stereo unspecified)
inactive: [1] 9.35% | [2] 4.8% | [3] -0.05% | [4] 17.7% | [5] -6.15% | [6] 0.1%

COc1ccc(C(Br)C(Br)C(=O)C(C)(C)C)cc1 (stereo unspecified)
inactive: [1] -2.95% | [2] 8.75% | [3] 6.2% | [4] -21.6% | [5] 31.6% | [6] 30.4%

Cn1cnc([N+](=O)[O-])c1Sc1nc2ncccc2[nH]1
inactive: [1] -5.6% | [2] -7.1% | [3] -20.1% | [4] 16.6% | [5] -8.9% | [6] 0%

COc1ccc(NC2=CC(=O)c3ccccc3C2=O)cc1
inactive: [1] 0.4% | [2] 5.55% | [3] 4.1% | [4] -35% | [5] 18.2% | [6] -7.1%

CCOC(=O)C(C)(C(=O)OCC)c1c[n+]([O-])c2ccccc2c1[N+](=O)[O-]
inactive: [1] 13.8% | [2] -5.15% | [3] 19.3% | [4] -22.4% | [5] -4.55% | [6] 12.9%

S=C1SCN(c2ccc(Br)cc2)CN1c1ccc2[nH]c(=S)sc2c1
inactive: [1] 10.6% | [2] 15.3% | [3] 26.1% | [4] 0.45% | [5] 12.1% | [6] 5.65%

CC1C(c2ccccc2)OC(c2ccccc2)N1C (stereo unspecified)
inactive: [1] 3.25% | [2] -6.55% | [3] 21.4% | [4] 55.4% | [5] 9.7% | [6] -15.2%

CC(C)(C)NC(=O)c1cccc(C(=O)NC(C)(C)C)n1
inactive: [1] 3.3% | [2] -8% | [3] -0.3% | [4] -7.9% | [5] -13.3% | [6] -16.4%

NCCCC(N)C(=O)O (stereo unspecified)
inactive: [1] -16.9% | [2] -17.4% | [3] -33.5% | [4] -12.7% | [5] -42.6% | [6] -19.7%

COc1ccc(OC)c2c(Cl)cc(NCCCN3CCN(CCCNc4cc(Cl)c5c(OC)ccc(OC)c5n4)CC3)nc12
inactive: [1] 13.5% | [2] 16.4% | [3] 21.8% | [4] -24.1% | [5] 4.65% | [6] 25.1%

CCCC(C)NC(=O)c1ccc(OCC)cc1 (stereo unspecified)
inactive: [1] -12.6% | [2] -3% | [3] -4.95% | [4] -44% | [5] -12.3% | [6] -3.85%

N#Cc1c2c(c(N3CCCCC3)n3c1nc1ccccc13)CCC2
inactive: [1] 19.4% | [2] 13.9% | [3] 26.8% | [4] 8% | [5] 19.9% | [6] 19.9%

Cc1cccc(Cl)c1NC(=O)NCCCN1CCOCC1
inactive: [1] 2.8% | [2] -14.9% | [3] 6.2% | [4] 14.1% | [5] -1.75% | [6] 6.45%

CCC1(CN(C)C)CC/C(=C\c2ccc(OC)c(OC)c2)C1=O (stereo unspecified)
inactive: [1] 13.2% | [2] 0% | [3] -1.25% | [4] 15.9% | [5] 7.8% | [6] 25.2%

Cc1ccc(/C=C/C(=O)c2c([O-])on[n+]2-c2ccccc2)cc1
inactive: [1] 2.6% | [2] -7.85% | [3] 21.9% | [4] 14.9% | [5] 5% | [6] -4.8%

C/C(=N\O)c1ccc2[nH]c(C)cc(=O)c2c1
inactive: [1] 2.95% | [2] 5.7% | [3] -5.45% | [4] -32.9% | [5] -1.15% | [6] 12.7%
